Screening data deposited in PubChem BioAssay by National Center for Advancing Translational Sciences (NCATS).
B2AR arrestin = recruits beta-arrestin to the human beta2-adrenergic receptor; Potency, µM (doses to about 46.1 µM), without a hit: at the highest dose activation, actives largely listed as activators; AID 492947; beta-arrestin recruitment to beta2AR, cell-based reporter; hit rate 0.02% among 330,000;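 further: potency means the concentration at half of the fitted maximal effect; 0% = DMSO controls and full agonism = EC100 isoproterenol or metaproterenol; nearly all actives have a fitted effect of over 65% in size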
IL-2 act = activators of IL-2 | IL-2 activation reporter assay, cell-based qHTS; stimulated with anti-CD3/CD4/CD28 beads; in transgenic mouse T cells | activation, % (series mostly up to about 46 µM) | hit rate 0.065% among 360,000; in the data active means activation above about 50%; inconclusive means mostly about 30% to 49%; further: 0% is about no effect
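Quantitative HTS in unstimulated transgenic mouse T cells, with memory T cells as non-tolerant control and PMA/ionomycin as tolerance-bypass control. Compound pretreatment lasted 60 minutes before 18 h bead stimulation; EGFP/DsRed fluorescence read.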
PKM2 activator = activators of human pyruvate kinase M2; P14618; purified PKM2, Kinase-Glo ATP luminescence, activation; response scale: 0% is enzyme alone, no compound; Potency, µM (titrated, usually from 57.5 µM), for inactives: at the top dose activation, most hits filed as activators; hit rate 0.34% among 260,000; AID 1631; further: potency means the concentration at half of the fitted maximal effect; on the % scale 0 is the no-effect control and ±100 the full control effect; nearly all actives have a fitted effect of over 55% in size
Target sequence (P14618 whole entry, looked up): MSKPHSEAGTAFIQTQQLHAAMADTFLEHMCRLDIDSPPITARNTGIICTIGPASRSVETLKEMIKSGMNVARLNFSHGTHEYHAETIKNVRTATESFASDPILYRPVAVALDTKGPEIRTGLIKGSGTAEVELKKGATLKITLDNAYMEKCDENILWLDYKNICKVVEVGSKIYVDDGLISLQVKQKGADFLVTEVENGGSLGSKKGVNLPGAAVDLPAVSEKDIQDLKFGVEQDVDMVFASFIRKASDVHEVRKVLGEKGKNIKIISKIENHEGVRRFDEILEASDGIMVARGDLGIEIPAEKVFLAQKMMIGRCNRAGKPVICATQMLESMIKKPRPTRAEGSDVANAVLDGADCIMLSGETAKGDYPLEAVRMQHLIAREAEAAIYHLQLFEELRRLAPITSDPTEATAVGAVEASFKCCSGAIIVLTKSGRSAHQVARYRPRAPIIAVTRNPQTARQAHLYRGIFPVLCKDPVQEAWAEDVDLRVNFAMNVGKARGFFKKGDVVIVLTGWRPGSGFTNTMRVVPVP
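Purified hPK-M2 (>95%) run at intermediate activity with 0.1 mM ADP and 0.5 mM PEP in 50 mM imidazole pH 7.2, KCl, MgCl2; 1 h room temperature. ATP formed read by Kinase-Glo luminescence; normalized to uninhibited and no-enzyme controls.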
PINK1 expr mod = changes PINK1 expression; PINK1 immunofluorescence, high-content cytometry, 24 h; Potency, µM (series often up to 76.6 µM), without a hit: top-dose activation (PINK1 increase), most hits filed as activators; hit rate 0.2% among 410,000; AID 624263; active means well fitted activation curve with a large enough effect; inconclusive means small, poorly fitted or top-dose-only effect; cell line not stated here; further: potency means the concentration at half of the fitted maximal effect; % of control where 0% means no effect; nearly all actives have a fitted effect of over 65% in size
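Fluorescence from anti-PINK1 antibody, together with nuclear and cell stains, was scanned on a laser-scanning cytometer. Before staining, stable-line cells were incubated 24 hours with compounds at 5 concentrations; primary antibody 12 h at 10 degrees C.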
Epigenetic reg = regulators of epigenetic silencing causing reporter derepression in mouse cells | hit rate 0.2% among 280,000 | Potency, µM (series often up to 53.9 µM), without a hit: top-dose GFP activation, usual class: activators | murine LDR cells, GFP reporter derepression, 30 h; further: potency means the concentration at half of the fitted maximal effect; % of control where 0% means no effect; nearly all actives have a fitted effect of over 60% in size
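Murine LDR cells carrying a silenced, genomically integrated CMV-driven GFP reporter were exposed to compound for 30 hours at 37 C. After PBS washes, GFP-positive cells (20–120 um objects) were counted by laser-scanning microplate cytometry.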
HeLa viability = reduces HeLa cell viability in PKM2 activator counter-screen; shares compounds with PKM2 activator; HeLa viability, CellTiter-Glo ATP luminescence, 24 h; activity change, negative = cytotoxicity, % at 57.5 µM; 230 tested, under 10 active; AID 1898; further: % of control where 0% means no effect
Numbers without * were called inactive; u = inconclusive; x = no result given; [ ] = dose if it differs, or a comment. Sampled rows, rich in hits. Any-hit rate of the full collection: about 0.58%. Unless noted, the call rests on the fitted dose curve; in most records, active means well fitted curve in the direction sought with a large enough effect; inconclusive means small, poorly fitted or top-dose-only effect, or another doubt; inactive means no such curve, though single readings can be large; an effect the other way counts as inactive or inconclusive.

SMILES	B2AR arrestin	IL-2 act	PKM2 activator	PINK1 expr mod	Epigenetic reg	HeLa viability
COc1ccc(NC(=O)CSc2nc(N)c(C#N)cc2C#N)cc1	0%	0	2%	u	-1%	x
O=S(=O)(c1cccc(F)c1)N1CCN(S(=O)(=O)c2ccc3c(c2)OCCO3)CC1	x	x	x	x	x	11
COc1cccc(C2(CC(=O)N3CCCCC3CO)CC(=O)N(C)C2=O)c1 (centres undefined)	x	x	x	0%	x	x
O=C(NC1CCN(Cc2ccccc2)C1)c1cnn(-c2ncc3c(n2)-c2ccccc2CC3)c1C1CC1 (centres undefined)	x	x	x	1%	x	x
COc1cccc(NC(=O)CSc2nnc3cc(C)nc(N)n23)c1	-1%	1	1.8µM*	1%	0%	0
COc1cccc(CNC(=O)CCC2CCCN(C(=O)c3cc(C4CC4)[nH]n3)C2)c1 (centres undefined)	0%	0	3.5µM*	2%	0%	-4
Cc1ccc(S(=O)(=O)N2CCN(C(=O)Cc3ccccc3)CC2)cc1C	0%	0	x	1%	x	x
CCc1nnc(NC(=O)CSc2nnc(-c3ccc(NS(=O)(=O)c4ccccc4)cc3)o2)s1	0%	-1	0.79µM*	1%	-1%	6
COc1ccc(NC(=O)CSc2ccc(-c3ccco3)nn2)cc1OC	0%	0	18%	-1%	x	x
COc1ccccc1-c1ccc(/C=C2\C=CC(=O)O2)o1	4%	0	7%	0%	4%	x
COc1ccc(S(=O)(=O)NCC2CCCN(C(=O)c3ccccc3)C2)cc1 (centres undefined)	0%	0	2.5µM*	-1%	-3%	3
O=C(CSc1ccc2ccccc2c1)NCCc1ccc(O)c(O)c1	-1%	0	2.8µM*	0%	7%	10
CCn1c(C)nc2cc(C(=O)N/N=C/c3ccc(O)c(O)c3O)ccc21	0%	5	3.2µM*	-1%	-1%	2
Cc1cc2c(s1)c1cnn(Cc3ccc(C)c(F)c3F)c(=O)c1n2C	x	x	x	x	x	-10
COC(=O)C1CCN(Cc2ccc3c(c2)CN(C(=O)c2ccc4nc(C)c(C)nc4c2)CCO3)CC1	x	x	x	1%	x	x
O=C(c1cnn2cccnc12)N1CCOc2ccc(C(O)C(c3ccccc3)c3ccccc3)cc2C1 (centres undefined)	x	x	x	1%	x	x
COc1cc(CNCc2cc3cc(C)ccc3nc2-c2ccc(F)cc2)cc(OC)c1OC	x	x	x	2%	x	x
COc1ccc(S(=O)(=O)Nc2nc3c(s2)CCCC3)cc1	0%	-1	5µM*	-1%	-1%	-27
Cc1ccc(NC(=O)CSC2=C(C#N)C(c3ccco3)C3=C(CCCC3=O)N2)cc1 (centres undefined)	0%	0	4.5µM*	-2%	-3%	-3
CCNS(=O)(=O)c1ccc(NC(=O)c2ccc(Cn3cc(Br)cn3)o2)cc1	0%	2	5µM*	-1%	4%	0
CN(C)CC(C)(C)CNC(=O)c1cnn(-c2ncc3c(n2)-c2ccccc2CC3)c1-c1ccco1	x	x	x	0%	x	x
Cc1cc(C)n2cc(CSc3ccc(Br)cc3)nc2n1	0%	0	21%	2%	0%	x
COCC(=O)Nc1cc(C(=O)NC2CCCc3ccccc32)c2c(c1)nc(-c1ccncc1)n2C (centres undefined)	x	x	x	0%	x	x
O=S(=O)(c1ccc2c(c1)OCCO2)N1CCN(S(=O)(=O)c2cccc[n+]2[O-])CC1	x	x	x	x	x	6
CCOC(=S)SCc1cn2ccccc2n1	0%	5	16%	0%	6%	x
SMILES	B2AR arrestin	IL-2 act	PKM2 activator	PINK1 expr mod	Epigenetic reg	HeLa viability
CC(=O)c1c(C)[nH]c(C(=O)NCc2ccccc2Cl)c1C	0%	-2	7.9µM*	-1%	-7%	-3
COc1ccc(S(=O)(=O)N2CCN(S(=O)(=O)c3ccc4c(c3)OCCO4)CC2)cc1	0%	0	0.22µM*	10%	2%	u
O=S(=O)(NC1CCC(NS(=O)(=O)c2c(F)cccc2F)CC1)c1ccc2c(c1)OCCO2 (centres undefined)	0%	0	x	-1%	x	-12
COc1cc(NC(=O)CSc2nnc3c(n2)[nH]c2ccc(S(=O)(=O)NC(C)C)cc23)cc(OC)c1OC	0%	-1	0.79µM*	4%	-2%	-18
CC(=O)N(c1ccccc1)C1SC(=O)N(c2ccccc2)C1=O (centres undefined)	0%	0	0.56µM*	x	-1%	0
CCNc1nc(NCC)nc(Oc2ccc(N)cc2)n1	4%	-2	2.5µM*	3%	1%	-2
O=S(=O)(c1cccc(Cl)c1)N1CCN(S(=O)(=O)c2ccc3c(c2)OCCO3)CC1	0%	-1	x	4%	x	x
O=C(Nc1cccc(N2C(=O)C=CC2=O)c1)c1cccs1	0%	x	x	x	x	x
Cc1ccc(CCC(=O)Nc2nccs2)o1	0%	-1	20µM*	x	0%	4
Cc1cc2c(s1)c1c(C)nn(Cc3ccccc3F)c(=O)c1n2C	1%	x	x	x	x	-3
O=c1c2ccccc2sn1-c1ccc(S(=O)(=O)N2CCCC2)cc1	0%	-2	1.4µM*	2%[38.3 µM]	-1%	0
COCCN(C)C(=O)c1cnn(-c2ncc3c(n2)-c2ccccc2CCC3)c1C1CC1	x	x	x	0%	x	x
Cc1ccc(NC(=O)CN2C(=O)N/C(=C/c3ccc(C)o3)C2=O)cc1	0%	0	26%	4%	u	x
CC(Sc1ncc(C#N)c(N)n1)C(=O)Nc1ccccc1 (centres undefined)	0%	-1	4.5µM*	0%	0%	-1
COc1ccccc1-c1nc2cc(C(=O)NC[C@H]3CCc4ccccc4O3)cc(NC(C)=O)c2n1C	x	x	x	1%	x	x
CC(C)(C)c1ccc(CN2N=Nc3ccccc3S2(=O)=O)cc1	0%	-2	3.2µM*	0%	1%	u
O=S(=O)(NC1CCN(S(=O)(=O)c2ccc3c(c2)OCCO3)C1)c1c(F)cccc1F (centres undefined)	0%	-3	x	0%	x	2
CCN(CC)S(=O)(=O)c1ccc(C(=O)Nc2ccc(Cc3ccncc3)cc2)cc1	0%	-3	3%	0%	-10%	x
NC(=O)CC(NC(=O)Cc1ccc(Cl)cc1)c1ccc(NCCc2ccccc2F)c([N+](=O)[O-])c1 (centres undefined)	-1%	1	4µM*	0%	0%	-9
O=S(=O)(c1c(F)cccc1F)N1CCN(S(=O)(=O)c2c(F)cccc2F)CC1	x	x	x	x	x	-17
O=S(=O)(c1ccc2c(c1)OCCO2)N1CCN(S(=O)(=O)c2ccccc2F)CC1	x	x	x	x	x	-6
CCn1c2cc(C)sc2c2cnn(Cc3ccccc3F)c(=O)c21	x	x	x	x	x	-22
